Activity calls are given as the source filed them. Rule as the data show it: active = log2 fold change growth below about -1.8; inactive = the rest.

Consider 38 molecules from PubChem BioAssay AID1259336 (Sattelle Laboratory, UCL Respiratory, Division of Medicine, …, 2017).

The nature of this experiment: C. elegans growth inhibition, whole organism, log2 fold change (AID 1259336).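 Also: growth scored by imaging after five days at 20 °C.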 The settings on record: anthelmintic screen, active compounds read low.
As for `CC[C@H](NC(=O)c1ccccc1NC(=O)c1ccc(C)cc1)C(=O)OC`, the log2 fold change growth is 0.0874 (inactive).

Turning to `COC(=O)Nc1nc2ccc(C(=O)c3ccccc3)cc2[nH]1`, the log2 fold change growth is -6.04 (active).

In the case of `CC(=O)Oc1ccccc1C(=O)Nc1ncc([N+](=O)[O-])s1`, the log2 fold change growth was 0.253 (inactive).

`CC(=O)NC[C@@H]1CN(c2ccc(N3CCOCC3)c(F)c2)C(=O)O1`: the log2 fold change growth was -0.257 (inactive).

On to `c1ccc2c(c1)CN(CC1CC1)CC1(CCN(Cc3c[nH]c4cnccc34)CC1)O2`, for which the log2 fold change growth is 0.264 (inactive).

Turning to `COc1cc(C2=NCCN2)cc2cc(-c3ccc(C4=NCCN4)cc3)oc12`, the log2 fold change growth was 0.303 (inactive).

`COC(=O)C1=C(C)NC(C)=C(C(=O)OC(C)C)[C@H]1c1cccc2nonc12`: the log2 fold change growth is -2.22 (active).

Regarding `c1ccc(Oc2ccc(-c3cc(N4CCNCC4)n[nH]3)cc2)cc1`, the log2 fold change growth was 0.489 (inactive).

As to `COc1ccc([C@@H]2CC(c3cccs3)=NN2C(=O)c2ccco2)cc1OC`, the log2 fold change growth is -0.296 (inactive).

On to `Cc1cc(NC(=O)c2ccc(Oc3ccc(Cl)cc3O)o2)no1`, for which the log2 fold change growth is 0.201 (inactive).

Take `COc1ccc(-c2cnc3ccc(NCc4ccc(S(N)(=O)=O)cc4)nn23)cn1`: the log2 fold change growth is 0.21 (inactive).

Take `CCOc1ccc(OCC(=O)Nc2cc(C)cc(C)c2)cc1`: the log2 fold change growth is -0.0899 (inactive).

On to `CCc1nc2ccc(C(=O)NCc3ccc4c(c3)OCO4)cn2c1N(C)Cc1cccs1`, for which the log2 fold change growth was -0.917 (inactive).

As to `Clc1ccc(Cl)c(CO[C@H]2CCCC[C@@H]2n2ccnc2)c1`, the log2 fold change growth was 0.0539 (inactive).

In the case of `O[C@@H](c1cc(C(F)(F)F)nc2c(C(F)(F)F)cccc12)[C@H]1CCCCN1`, the log2 fold change growth is -0.189 (inactive).

Turning to `NCC(=O)N1CCn2c(nc(-c3ccccc3)c2Nc2ccc3c(c2)OCO3)C1`, the log2 fold change growth was 0.0553 (inactive).

`Cc1ccc(-c2nc(CN(Cc3ccccn3)C(C)C)cs2)o1`: the log2 fold change growth is 0.617 (inactive).

On to `COc1ccc(OC)c(NCc2ccc3nc(N)nc(N)c3c2Cl)c1`, for which the log2 fold change growth was 0.162 (inactive).

Take `Nc1ncc(Br)cc1-c1nc2ncc(Cl)cc2[nH]1`: the log2 fold change growth is 0.329 (inactive).

Regarding `CC(C)(C)n1nc(-c2ccccc2)c2c(N)ncnc21`, the log2 fold change growth is -0.162 (inactive).

As for `O=C(NCCc1ccccc1)c1cc(-c2cccnc2)cnc1NCC1CC1`, the log2 fold change growth is -0.19 (inactive).

Consider `FC(F)(F)c1ccc(N(c2cccnc2)C2CCN(c3ccc(C(F)(F)F)cn3)CC2)cc1`, for which the log2 fold change growth is -0.44 (inactive).

On to `c1cncc(NCc2ccc(-c3cc4ccncc4cc3OC3CCNCC3)s2)c1`, for which the log2 fold change growth is 0.376 (inactive).

As for `Cc1cc(C)cc(COc2ccc3c(C)c(CCC(=O)O)c(=O)oc3c2C)c1`, the log2 fold change growth is -0.0961 (inactive).

For the molecule `O=C(C1CCN(c2nnnn2-c2ccccc2)CC1)N1CCc2ccccc2C1`, the log2 fold change growth was -0.288 (inactive).

`O=C(Nc1ccnc(-c2cccnc2)n1)c1cc(C(F)(F)F)cc(C(F)(F)F)c1`: the log2 fold change growth was 0.327 (inactive).

Take `NC(=O)c1cc(Br)ccc1OCCOc1ccccc1`: the log2 fold change growth was 0.186 (inactive).

In the case of `Cc1ccc(S(=O)(=O)N2CCN(C(=O)c3cc(-c4ccccc4)n[nH]3)CC2)cc1`, the log2 fold change growth was -0.371 (inactive).

For the molecule `N[C@@H](CC(=O)c1ccc(Cl)cc1Cl)C(Cl)(Cl)Cl`, the log2 fold change growth is -0.444 (inactive).

Turning to `Cc1ccc2cc([C@@H]3NC(=O)c4ccccc4N3)c(Cl)nc2c1`, the log2 fold change growth was -0.0454 (inactive).

Turning to `OC[C@H]1O[C@@H](n2c3ccc(Cl)cc3c3c(-c4cc5ccccc5o4)ncnc32)C(O)[C@H]1O` (stereo partly drawn), the log2 fold change growth is -0.877 (inactive).

For `CS(=O)(=O)c1ccccc1C(=O)N(Cc1ccccc1)c1ccccc1`, the log2 fold change growth is -0.293 (inactive).

Take `NCCC(O)C(=O)N[C@@H]1C[C@H](N)[C@@H](OC2O[C@H](CN)[C@@H](O)[C@H](O)[C@H]2O)[C@H](O)C1OC1O[C@H](CO)[C@@H](O)[C@H](N)[C@H]1O` (stereo partly drawn): the log2 fold change growth was 0.334 (inactive).

As for `COc1cc(CN2CCC3(C=Cc4ccccc43)CC2)cc2c1OCO2`, the log2 fold change growth is -0.677 (inactive).

Consider `Cc1cnc(CCNC(=O)c2cc(-c3ccc(Cl)cc3)cs2)[nH]1`, for which the log2 fold change growth was -0.147 (inactive).

For `Cc1cccc(-c2nc(Nc3ccncn3)c3sccc3n2)n1`, the log2 fold change growth is 0.438 (inactive).

In the case of `O=C(c1ccc(F)cc1)N(CCNc1ccccc1)c1ccccc1`, the log2 fold change growth was 0.348 (inactive).

Regarding `CC(C)(C)c1cnc(NC(=O)c2ccccc2O)s1`, the log2 fold change growth was 0.155 (inactive).
